PfM18AAP inh: blocks P. falciparum M18 aspartyl aminopeptidase; inhibition, % at 7.35 µM; AID 1822; 290,000 compounds, 1.2% hits; recombinant PfM18AAP, H-Glu-NHMec fluorogenic cleavage;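 active means inhibition above the campaign mean inhibition over all tested compounds plus 3 SD, cut at about 28% in these data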;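 further: 0% = plate median of test compound wells and 100% = 2 mM ZnCl2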
ALR H2O2 inh: blocks human ALR sulfhydryl oxidase activity; 290,000 compounds, 3.8% hits; inhibition, % (no concentration beside the values); purified ALR, DTT oxidation, H2O2 HRP-luminol luminescence; AID 485317;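 active means mean replicate inhibition above about 79%, with every replicate also reaching it, limit read from the data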
Target sequence (P55789 whole entry, looked up): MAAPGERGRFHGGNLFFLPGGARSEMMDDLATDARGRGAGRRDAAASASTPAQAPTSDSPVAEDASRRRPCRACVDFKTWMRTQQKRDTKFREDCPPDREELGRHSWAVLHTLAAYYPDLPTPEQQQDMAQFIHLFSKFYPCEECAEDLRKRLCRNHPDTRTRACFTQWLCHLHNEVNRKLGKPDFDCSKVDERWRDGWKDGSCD
H9c2 protect: modulators protecting cardiomyocytes from myocardial damage; H9c2 cardiomyocytes, H2O2 injury protection, ATPLite, 2 h; protection from H2O2 cell death, % at 20 µM; 360,000 compounds, 0.63% hits;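 active means compounds giving at least 50% protection of heart cells from peroxide-induced death in the single-dose screen, raw or plate-pattern-corrected value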;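 further: 0% = DMSO wells with peroxide and 100% = DMSO wells without peroxide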
PfG6PD inh: PfG6PD (Plasmodium falciparum) enzyme inhibition | PfGluPho enzyme, NADPH resazurin-diaphorase fluorescence | inhibition, % at 20 µM | 350,000 compounds, 0.78% hits | AID 504690;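 active means inhibition reaching at least a set limit at 20 µM in the primary screen, cut at about 59% in these data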;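 further: 0% = DMSO wells with substrate and 100% = DMSO wells lacking glucose-6-phosphate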
PHOSPHO1 inh: inhibitors of human PHOSPHO1 phosphatase | recombinant PHOSPHO1, absorbance phosphatase assay | Q8TCT1 | 290,000 compounds, 1.1% hits | inhibition, % at 13.3 µM; in the data active means inhibition above about 60%
Target sequence (Q8TCT1 whole entry, looked up): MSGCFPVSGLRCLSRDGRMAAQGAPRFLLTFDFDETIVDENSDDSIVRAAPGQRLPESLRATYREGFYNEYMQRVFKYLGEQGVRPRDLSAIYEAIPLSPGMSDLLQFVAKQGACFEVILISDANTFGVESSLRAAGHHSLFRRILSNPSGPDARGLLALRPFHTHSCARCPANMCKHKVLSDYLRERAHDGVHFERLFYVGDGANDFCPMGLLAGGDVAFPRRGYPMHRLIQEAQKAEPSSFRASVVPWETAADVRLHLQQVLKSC
PfGluPho conf: PfG6PD inhibition, single-dose confirmed. inhibition, % at 20 µM. shares compounds with PfG6PD inh. recombinant PfGluPho, NADPH-diaphorase-resazurin fluorescence. 2,400 compounds, 34% hits;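 active means inhibition of at least 50% at 20 µM in any single replicate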;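 further: 0% = DMSO with substrate and 100% = DMSO lacking glucose-6-phosphate substrate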
Diaph ctr 10uM: inhibits diaphorase or oxidizes, flagging false PfG6PD hits | 820 compounds, 39% hits | AID 504862 | diaphorase-coupled resazurin reduction, fluorescence, NADPH 10 uM | inhibition, % at 20 µM | shares compounds with PfG6PD inh;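 active means average inhibition reaching 50% or more with the compound at 20 µM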;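 further: resorufin red fluorescence formed as diaphorase reduces resazurin using NADPH; 0% = DMSO with enzyme and 100% = DMSO without enzyme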
Diaph ctr 30uM: diaphorase inhibition or oxidation at 30 uM NADPH. shares compounds with PfG6PD inh. Diaphorase/resazurin coupled assay, resorufin fluorescence. inhibition, % at 20 µM. 820 compounds, 29% hits. AID 504863;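 active means inhibition averaging 50% or more, tested at 20 µM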;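 further: 0% = DMSO with enzyme and 100% = DMSO wells lacking diaphorase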
Starred values were filed as active, the others as inactive; ? = inconclusive; / = no result given. The list is not random: actives were taken first. Their share in the collection is about 5.6%.

SMILES	PfM18AAP inh	ALR H2O2 inh	H9c2 protect	PfG6PD inh	PHOSPHO1 inh	PfGluPho conf	others
c1ccc(-c2nnc3sc(-c4csc5c4CCCC5)nn23)cc1	-8	1	16	73*	4	3
CC1=NOC(=O)/C1=C/c1ccc(O)c(Cl)c1	20	/	2	-2	24	/
Cc1ccccc1-n1c(-c2ccc3ccccc3n2)n[nH]c1=S	-2	18	-3	69*	71*	56*	Diaph ctr 10uM=15;Diaph ctr 30uM=17
Nc1c(C(=O)NCc2cccnc2)sc(=S)n1-c1ccccc1	22	41	0	49	96*	43
Cc1cccc(S(=O)Cc2ccc(C(=O)N3CCN(C(=O)c4ccco4)CC3)o2)c1 (stereo not given)	-1	-2	15	4	15	/
CN(C)CCNC(=O)c1cccc2ccc(-c3ccc(-c4ccccc4)cc3)nc12	/	/	-20	95*	/	15
O=c1ccn(-c2cccc(C(F)(F)F)c2)nc1-c1ccn(-c2cccc(Cl)c2)n1	0	-31	21	87*	-11	67*	Diaph ctr 10uM=61*;Diaph ctr 30uM=57*
Cc1ccc([N+](=O)[O-])cc1NC(=O)Nc1cccc(F)c1	-1	/	-16	7	27	/
Cn1c(CO)cnc1SCc1ccc([N+](=O)[O-])cc1	9	/	6	18	3	/
Cc1noc(C)c1NC(=O)Nc1ccc2c(c1)CC(=O)N([C@@H](C)CO)C[C@@H](C)[C@@H](CN(C)C(=O)Nc1cccc3ccccc13)O2	/	-10	9	0	/	/
O=C(COC(=O)CCc1c[nH]c2ccccc12)Nc1ccccc1C(F)(F)F	/	9	1	9	/	/
O=S(=O)(NCCc1ccc(F)cc1)c1ccc(F)cc1Br	/	/	-15	5	/	/
COC(=O)CSc1nc(SCc2ccccc2Cl)nc2c1CCCC2	0	-3	3	-25	0	/
COc1ccc(C(=O)Nc2nc(-c3cccs3)cs2)cc1	-6	16	1	56	-2	/
CCOC(=O)c1c(C2COc3ccccc3O2)csc1NC(=O)c1ccco1 (stereo not given)	7	7	-6	84*	86*	54*	Diaph ctr 10uM=-26;Diaph ctr 30uM=-16
COc1ccc2nc(-c3ccccc3)[nH]c2c1	3	-26	-10	46	37	/
N#CC1=C2CCCCC2(O)NC1=O (stereo not given)	/	/	-1	5	/	/
C=CCn1c(-c2ccc(OC)cc2)csc1=Nc1c(C)n(C)n(-c2ccccc2)c1=O	-7	67	-9	-2	20	/
Nc1nc2ccccc2n1/N=C/c1ccc(Br)cc1	-5	-2	14	66*	38	-4
Cc1cc2cc(CN(Cc3ccc4c(c3)OCO4)C(=O)c3ccco3)c(=O)[nH]c2cc1C	7	-4	4	82*	9	38
O=C(c1ccccc1)c1ccc(C(=O)N2CCN(c3ccc(O)cc3)CC2)cc1	/	99*	-1	61*	/	7
Cc1c2ccncc2cc2c1[nH]c1ccccc12	/	/	-10	72*	/	18
CN(C)C(=O)/C(C#N)=C\c1cc(Br)c(Sc2ccc(Cl)cc2)o1	3	93*	-7	107*	-23	-8
CC(C)(C)c1nc(-c2ccccc2)nc2c1OCCC2	/	-5	-7	-16	/	/
O=C(c1cccn2c(=O)c3ccccc3nc12)N1CCN(c2ccccn2)CC1	4	6	11	1	11	/
SMILES	PfM18AAP inh	ALR H2O2 inh	H9c2 protect	PfG6PD inh	PHOSPHO1 inh	PfGluPho conf	others
C/C(Cn1nnc([N+](=O)[O-])n1)=N\NC(=O)c1ccccc1O	1	-30	1	67*	20	75*	Diaph ctr 10uM=31;Diaph ctr 30uM=34
Nc1ccc(CCn2ccnc2)cc1	0	-6	5	17	/	/
Cc1ccc(NC(=O)c2cc(N3C(=O)C=CC3=O)ccc2N2CCOCC2)cc1Cl	3	22	-13	74*	-4	102*	Diaph ctr 10uM=-28;Diaph ctr 30uM=-22
Cc1cc(C(=O)Cn2nnc3ccccc3c2=O)c(C)n1-c1ccccc1F	0	-19	-35	65*	3	19
COCC#Cc1ccc2c(c1)O[C@@H](CN(C)C(=O)Nc1ccc(OC)cc1)[C@H](C)CN([C@H](C)CO)S2(=O)=O	/	/	5	-4	/	/
Cn1c(=N)n(CC(O)c2cccc3ccccc23)c2ccccc21 (stereo not given)	1	-11	0	80*	5	62*	Diaph ctr 10uM=63*;Diaph ctr 30uM=52*
CN(C1CCCCC1)S(=O)(=O)c1ccc(=S)[nH]c1	/	-3	5	61*	/	17
CC1CN=C(N(Cc2ccccc2)C(=O)Nc2ccccc2)S1 (stereo not given)	-8	1	7	0	-6	/
COc1cc(NCCCn2ccc(NC(=O)OCc3ccccc3)nc2=O)cc(OC)c1OC	/	/	-4	80*	/	74*	Diaph ctr 10uM=-4;Diaph ctr 30uM=5
CC(Nc1ccc(N2CCOCC2)cc1)C(=O)N1c2ccccc2CC1C (stereo not given)	-30	56	-1	69*	46	-9
Cc1cc(C(=O)CSc2nnc(-c3ccco3)o2)c(C)n1-c1ccc2c(c1)OCCO2	12	-7	-30	75*	92*	36
Cc1ccc2nc(-c3sc4nc(C)cc(C)c4c3N)[nH]c2c1	1	36	-10	77*	-38	12
Cn1cc(S(=O)(=O)CC(=O)Nc2ccc(Br)cc2)c2ccccc21	-10	-5	7	87*	5	39
Cc1cc(C)cc(NC(=O)N2CCN(C/C=C/c3ccccc3)CC2)c1	-1	-16	-2	-1	10	/
COc1ccc(C(=O)Nc2nnc(S(=O)(=O)N3CCOCC3)s2)cc1	4	4	-4	78*	49	51*	Diaph ctr 10uM=39;Diaph ctr 30uM=32
O=C(Nc1ccc(N2CCOCC2)c(Cl)c1)c1ccc(Cl)cc1	0	-4	6	100*	-10	61*	Diaph ctr 10uM=51*;Diaph ctr 30uM=45
COc1ccc(S(=O)(=O)NC(=O)C2(C)CCN2C(=O)CCC2CCCC2)cc1OC (stereo not given)	/	/	-1	/	/	/
CCCc1[nH]nc2c1C(c1ccccc1OC)C(C#N)=C(N)O2 (stereo not given)	-7	42	5	3	13	/
COc1cccc(NC(=O)C(OC(=O)c2ccccc2NS(=O)(=O)c2cccs2)c2ccccc2)c1 (stereo not given)	8	-3	-2	75*	-4	32
CCOc1ccc(S(=O)(=O)Nc2cc(SCC(=O)O)c(O)c3ccccc23)cc1	18	67	-17	104*	-89	97*	Diaph ctr 10uM=46;Diaph ctr 30uM=32
CN(C)N(C(=O)c1cc(-c2cccs2)nn1-c1ccccc1)C1CCS(=O)(=O)C1 (stereo not given)	/	/	3	14	/	/
Cc1cccc(-c2nc3ccccc3c(=O)n2NC(=S)N(C)C)c1	20	12	-3	62*	-2	32
CCN(CC)c1ccc(N=Cc2c(C)[nH]c3ccccc23)cc1	26	?	-8	51	-13	/
O=C(CCC(=O)N1CCN(Cc2ccccc2)CC1)Nc1nnc(C2CCCCC2)s1	-9	-4	-1	-12	2	/

Compound activity as filed in PubChem.
